# HCMV NEC inh – inhibitors of HCMV UL50-UL53 nuclear egress complex interaction; inhibition, % (no concentration beside the values); HTRF UL50-UL53 interaction, normalized percent inhibition; actives 0.15% (n = 190,000); in the data active = inhibition above about 27%, passing the limit was not always enough
# Sa helicase inh – blocks Staphylococcus aureus DNA helicase; purified S. aureus helicase, fluorescence unwinding assay; inhibition, % (concentration not given with the values); actives 0.05% (n = 120,000); in the data active = inhibition above about 25%, passing the limit was not always enough
# Sa growth 42C – blocks Staphylococcus aureus growth | relative growth, % (no concentration beside the values) | actives 0.53% (n = 170,000) | AID 720641 | S. aureus RN4220 growth, OD600, 20 h, 42 °C; active compounds read low;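 active = relative growth at most 50% at the other temperature and 20+ points below 30 °C, or under 10% at both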
# A number is an active result; 0 = inactive; - = no result shown; ! = not active in a repeat. Only a selection was taken, and hits are over-represented in it overall.
SMILES,HCMV NEC inh,Sa helicase inh,Sa growth 42C
NC(N)=N/N=C/c1cn(-c2ccccc2)nc1-c1ccccc1,0,0,-1.6
COc1cc(OC)c(NC(=O)Nc2noc3c2COc2ccccc2-3)cc1Cl,0,0,0
CCCCNC(=O)CN1CCN(C(=O)c2ccc(N3CCNCC3)c(NS(C)(=O)=O)c2)CC1,0,-,-
O=C1NC(=O)C(=Cc2ccc(-c3ccccc3)o2)C(=O)N1,-,0,0
CC(C)n1c(=S)[nH]c2scc(-c3cccs3)c2c1=O,0,0,3.9
CCOC(=O)c1cc2ncc(C(F)(F)F)cc2s1,0,-,0
FC(F)(F)c1nc(SCc2ccc(Cl)cc2Cl)n[nH]1,0,-,-0.8
COc1cc(/C=N/c2c(-c3ccc(O)c(OC)c3)nc3ccccn23)ccc1O,0,0,0
NCc1cn(-c2ccccc2)nc1-c1ccccc1,0,0,0
O=C1NC(=S)NC(=O)C1=Cc1ccc(OCc2ccccc2)c(Br)c1,66,-,-
CC(Sc1nnc(-c2cccs2)n1-c1ccccc1)C(=O)c1c(N)n(C)c(=O)n(C)c1=O (stereo unspecified),0,0,0
CCc1nnc(NC(=O)c2nc(S(=O)(=O)Cc3ccc(C)cc3)ncc2Cl)s1,0,-,0
COc1cc(C=C2C(=O)N(C)C(=O)N(C)C2=O)ccc1OS(=O)(=O)c1ccccc1[N+](=O)[O-],43,-,-
Cc1ccc(S(=O)(=O)/N=C2\C=C(Sc3ncn[nH]3)C(=O)c3ccccc32)cc1,0,0,0
O=C1N(Cc2ccccc2)c2cccc3cccc(c23)N1Cc1ccccc1,-,0,0
O=c1[nH]c2cc3c(cc2c(=O)n1CCCc1nc(-c2ccccc2)no1)OCO3,0,-,-
CSc1ncc(C(=O)Nc2ccnn2Cc2ccccn2)n1-c1ccc(F)cc1,0,0,0
CCOC(=O)C1=C(C)N=c2s/c(=C\c3cc(Br)c(O)c(OC)c3)c(=O)n2C1c1ccc2c(c1)OCO2 (stereo unspecified),0,-,-
N#Cc1ncc(C(F)(F)F)cc1SCc1ccc(Cl)cc1,0,-,-
C=CC1=C(C(=O)O)N2C(=O)[C@@H](NC(=O)C(=NO)c3csc(N)n3)[C@H]2SC1,-,-,-0.1
O=C1C=C(Cc2ccc(F)cc2)C(=O)c2ccccc21,0,0,0.2
Cc1c(CC#N)ccc2ccccc12,0,-,0
O=C(CSc1ncnc2c1oc1ccccc12)NC1CCCCC1,62,0,-
COc1ccc(C2c3c(n(C)c4ccccc34)C(=O)N2CC(=O)Nc2cc(C)cc(C)c2)cc1 (stereo unspecified),0,-,-
Cc1cc(Cl)c(CC(=O)O)c(Cl)n1,0,0,0
SMILES,HCMV NEC inh,Sa helicase inh,Sa growth 42C
Cc1c(Sc2ccc(Cl)cc2)cnn1C(=O)Nc1cccc(C(F)(F)F)c1,-,-,4.5
CCN(CC)CCCNc1nc2cc(OC)c(OC)cc2c2nc(-c3ccccc3)nn12,-,74,0
COc1ccccc1NC(=O)CC(O)(C(F)(F)F)C(F)(F)F,0,0,0
N#CCN(CC#N)C(=O)c1cccs1,0,-,0
O=C(Nc1ccc(OC(F)(F)F)cc1)Oc1ccccc1N1CCOCC1,0,-,3.7
CCN(CC)CCCNc1nc2cc(OC)c(OC)cc2c2nc(-c3cccnc3)nn12,0,0,0
Cc1ccc(CS(=O)(=O)c2ncc(Cl)c(C(=O)Nc3nnc(C(C)C)s3)n2)cc1,0,-,5.6
CCN(CC)C(=O)/C(C#N)=C/c1cn(-c2ccccc2)nc1-c1ccccc1,0,0,0
CCCCCN1COc2ccc3c4c(c(=O)oc3c2C1)CCC4,0,0,0
CS(=O)(=O)c1ccccc1-c1nnc(NC(=O)c2ccc3c(c2)OCCO3)o1,-,-,0
O=C1C=C(Nc2ccccc2)C(=O)c2ccccc21,0,0,0
O=S(=O)(NCc1cccs1)c1ccc(-c2cc(C(F)(F)F)no2)s1,0,0,0
Cc1cc(O)ccc1Sc1ccc(O)cc1C,0,0,30
Oc1c(C(c2ccc(C(F)(F)F)cc2)N2CCCC2)ccc2cccnc12 (stereo unspecified),0,0,1.1
Brc1cc2c(cc1/C=N/c1c(-c3ccco3)nc3ccccn13)OCO2,0,0,0
O=C1/C(=C/c2cccnc2)SC(=S)N1C1CCCC1,0,0,7.2
CCCN1C(=O)/C(=C/c2ccc(C(C)C)cc2)SC1=S,0,0,0
FC(F)(F)c1ccccc1-n1ccnc1,0,-,-
CCc1c(C)sc2c1CCN(Cc1ccccc1)C2c1ccccc1 (stereo unspecified),-,-,-1.1
CCCc1nc2ccccc2n1CC(=O)N(CC)C1CCCCC1,0,0,0
CCCC[n+]1c(C)csc1Nc1ccccc1,0,0,-
CC(N=c1ccccn1C(=O)Nc1ccc(Cl)c(Cl)c1)c1ccco1 (stereo unspecified),0,0,-0.8
CC(C)(C)N1COc2ccc3c4c(oc3c2C1)C(=O)c1ccccc1C4=O,0,0,0
COc1ccc(C2CC(=O)C3=C(C2)Nc2onc(C)c2C3c2cccc(O)c2)cc1OC (stereo unspecified),0,-,-
CN1C(=C(C#N)C(=O)COc2ncnc3sc4c(c23)CCCC4)N(C)c2ccccc21,0,0,0
SMILES,HCMV NEC inh,Sa helicase inh,Sa growth 42C
Cc1noc(C)c1S(=O)(=O)N(c1ccc(Br)cc1F)S(=O)(=O)c1c(C)noc1C,0,0,0
O=C1C(=Cc2ccc(F)cc2)C(=O)c2ccccc21,0,-,0
CC(C)CS(=O)(=O)c1oc(-c2cccs2)nc1S(=O)(=O)c1ccccc1,0,0,23
CCS(=O)(=O)c1oc(-c2ccc(F)cc2)nc1S(=O)(=O)c1ccccc1,0,-,2.2
CC(=O)OCC1=C(C(=O)O)N2C(=O)[C@@H](NC(=O)Cc3cccs3)[C@H]2SC1,0,-,-0.7
CC(C)Sc1nccn2nc(-c3cccs3)cc12,0,-,-
CN=C(C)/C(C(=O)OC)=C(\O)c1cc(C)on1,0,-,0
CCc1c(C)sc2c1CCN(Cc1ccccc1C#N)C2c1ccccc1 (stereo unspecified),-,-,0
Cc1ccc(C)n1-c1ccsc1C(=O)O,0,0,46
CN(C)CCNC(=O)CN1C(=O)COc2ccc(C(=O)N(C)C)cc21,0,-,-
COCCNC(=O)C1CCCN(C(=O)c2[nH]c(C)c(C(=O)OC)c2C)C1 (stereo unspecified),0,-,-
Cc1c(NC2=C(C(=O)c3ccccc3)N(C)S(=O)(=O)c3ccccc32)c(=O)n(-c2ccccc2)n1C,0,0,0
NC(=O)N/N=C/c1cn(-c2ccccc2)nc1-c1ccccc1,0,0,0
Cc1ccc(-c2c(CN3CCN(c4cccc(C)c4C)CC3)csc2C)cc1,-,-,0
CN1/C(=C/C=C(C#N)C#N)C=Cc2ccccc21,0,0,0
O=C(CSc1nc2ccccc2n2cnnc12)NC1CCCC1,0,-,-
Cc1ccc(C2C3=C(CC(c4ccc(O)cc4)CC3=O)Nc3onc(C)c32)cc1 (stereo unspecified),0,-,-
CO[C@H](C(=O)[C@@H](O)[C@@H](C)O)[C@@H]1Cc2cc3cc(O[C@H]4C[C@@H](O[C@H]5C[C@@H](O)[C@H](O)[C@@H](C)O5)[C@@H](O)[C@@H](C)O4)c(C)c(O)c3c(O)c2C(=O)[C@H]1O[C@H]1C[C@@H](O[C@H]2C[C@@H](O[C@H]3C[C@](C)(O)[C@H](O)[C@@H](C)O3)[C@H](O)[C@@H](C)O2)[C@H](O)[C@@H](C)O1,0,-,-0.2
c1ccc(-c2ccc3c(c2)c2c4n3CCN=C4CCC2)cc1,0,0,-0.2

# Bioassay records deposited in PubChem BioAssay by ICCB-Longwood Screening Facility, Harvard Medical School.
